The record followed here is PubChem BioAssay (NCI).

Compounds without any hit were thinned out: in the full panel of roughly 83,000, 20% have a hit.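 Testing used 96-well plates and a 48-hour single-concentration exposure. Example: -40 means 40% of the starting cells died.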 Unmarked numbers belong to inactive results. Active and inactive are the calls of the source. How the source made its calls: active means growth percent below 10; inactive means the rest.

What all share (assay): NCI-60 one-dose screen, 48 h (100 = growth as untreated, 0 = no growth, -100 = all killed)
Details in all cases: 10 µM unless noted

Assay [1] concerns DU-145 prostate.
Assay [2] relates to K-562 leukemia.
Assay [3] has as its system MALME-3M melanoma.
The test system of assay [4] is MDA-MB-231 breast.
Assay [5] deals with RXF 393 renal.
Assay [6] concerns SF-268 CNS.
Assay [7] concerns SF-295 CNS.
For assay [8], the system named is SF-539 CNS.
Assay [9] deals with UACC-257 melanoma.
For assay [10], the system named is M14 melanoma.

For the compound `O=c1[nH]cc(N(CCCl)CCCl)c(=O)[nH]1`, the growth in [1] is 52.4%; in assay [2], 83%; in assay [3], 62.5%; in assay [4] it was 95.2%; in assay [5], 68.6%; in [6], 52%. Further, the growth in assay [7] is 49.6%; in [8] it was 46.2%; in assay [9] it was 62%; in assay [10], 73.5%.
Take `O=C1OCCC1Br` (stereo not given): the growth in assay [1] was 106%; in [2], 80.9%; in [3], 97.8%; in [4], 103%; in assay [5] it was 114%; in [6] it was 108%. Besides, the growth was 105% in assay [7], 95.6% in assay [8], 83% in assay [9] and 109% in [10].
Take `O=C(CCCC1CCCCC1)OCC(Cl)(Cl)Cl`: the growth in assay [1] was 105%; in assay [2] it was 99.8%; in assay [3], 102%; in assay [4], 116%; in [5], 114%; in [6] it was 97.1%. For the same compound, the growth in assay [7] was 102%; in [8] it was 104%; in assay [9] it was 109%; in assay [10], 105%.
In the case of `Fc1ccc(N2COOC3(OOC2)C2CC4CC(C2)CC3C4)cc1`, the growth in [1] was 90.8%; in assay [2] it was 26.7%; in assay [3], 106%; in assay [4] it was 95.5%; in assay [5], 115%; in assay [6] it was 91.5%. The growth in [7] was 87.5%; in [8], 82.5%; in assay [9], 89.6%; in [10], 89.5%.
As to `CO[C@H]1CC[C@@]2(C)C(=CC[C@@H]3[C@@H]2CC[C@]2(C)C(=O)C(=O)C[C@@H]32)C1`, the growth in assay [1] was 116%; in assay [2], 101%; in assay [3], 111%; in assay [4], 103%; in assay [5], 26.3%; in assay [6], 103%. The growth in [7] is 110%; in assay [8], 104%; in assay [9], 120%; in [10], 102%.
For `CC[C@H](C)[C@@H]([C@@H](CC(=O)N1CCC[C@H]1[C@H](OC)[C@@H](C)C(=O)N[C@H](C)[C@@H](O)c1ccccc1)OC)N(C)C(=O)[C@@H](NC(=O)[C@@H](NC)C(C)C)C(C)C`, the growth was 10.5% in assay [1]; 11% in [2]; 55.6% in assay [3]; 16.9% in [4]; 46% in assay [5]; 39% in [6]. The growth in assay [7] was 10.8%; in assay [8], -13.9% (active); in [9], 65.7%; in [10], 1.24% (active).
For `CCOC(=O)[C@@H](C)C[C@H](Cc1ccccc1)NC(=O)c1csc([C@@H](C[C@H](C(C)C)N(C)C(=O)[C@H](CCC(C)C)NC(=O)[C@H]2CCCCN2C)OC(C)=O)n1`, the growth in [1] is 15.7%; in assay [2], 7.91% (active); in assay [3] it was 33.1%; in assay [4] it was 1.66% (active); in assay [5] it was 12.6%; in [6], 22.1%. Also, the growth in [7] is 12.2%; in assay [8], -10.2% (active); in assay [9] it was 46.9%; in assay [10], -7.2% (active).
For `COc1ccc(S(=O)(=O)Nc2c(/C=C\c3cc(OC)c(OC)c(OC)c3)ccc(OC)c2O)cc1OC`, the growth was -10.2% (active) in assay [1]; 17.2% in assay [2]; 69.2% in assay [3]; 1.41% (active) in assay [4]; 24.6% in assay [5]; 23.7% in assay [6]. Further, the growth in assay [7] was 12%; in assay [8], -14.6% (active); in assay [9], 58.5%; in assay [10], 9.05% (active).
Turning to `Clc1cccc(N2COOC3(OOC2)C2CC4CC(C2)CC3C4)c1`, the growth is 89.6% in assay [1]; 66.2% in assay [2]; 73.5% in assay [3]; 98.9% in assay [4]; 92.1% in assay [5]; 83.8% in [6]. The growth was 86.1% in [7], 73.3% in [8], 98% in [9] and 93.8% in [10].
With `CCOC(=S)S[C@H]1C[C@@H]2[C@H](CC[C@]3(C)C(=O)CC[C@@H]23)[C@@]2(C)CCC(=O)C=C12`, the growth in assay [1] was 103%; in [2], 95.3%; in assay [3], 107%; in assay [4] it was 95.2%; in assay [5], 102%; in assay [6] it was 95.5%. For the same compound, the growth was 95.7% in [7], 99.7% in assay [8], 101% in assay [9] and 102% in assay [10].
On to `O=C1C2CCC1C(N1CCCC1)CC2` (stereo not given), for which the growth is 107% in [1]; 98.8% in [2]; 94.7% in assay [3]; 110% in assay [4]; 104% in [5]; 102% in assay [6]. Further, the growth was 95.5% in [7], 95% in assay [8], 93% in [9] and 101% in [10].
For `O=C(O)c1c(Cl)n(Cc2ccc(O)cc2)c2ccc(O)cc12`, the growth in [1] was 111%; in [2], 112%; in assay [3], 106%; in assay [4] it was 102%; in assay [5], 46.6%; in [6] it was 101%. In addition, the growth in assay [7] is 101%; in assay [8], 98.8%; in [9], 101%; in assay [10] it was 98%.
On to `Cc1ccc(C(Cc2ccccc2)NCCO)cc1` (stereo not given), for which the growth in [1] was 104%; in [2] it was 104%; in assay [3] it was 97.2%; in assay [4], 103%; in [5], 99.2%; in [6], 98%. For the same compound, the growth in assay [7] was 98.3%; in assay [8], 85.1%; in [9], 92%; in [10] it was 87%.
Take `COc1cc([C@@H]2c3cc4c(cc3[C@H](OC(C)=O)[C@H]3COC(=O)[C@@H]23)OCO4)cc(OC)c1OC`: the growth in assay [1] is 3.27% (active); in [2] it was 11.2%; in assay [3], 57.1%; in assay [4], 8.36% (active); in [5], 52%; in [6], 33%. Moreover, the growth in assay [7] is -15.7% (active); in assay [8], -33.4% (active); in assay [9], 49.2%; in [10], -15.2% (active).
